Reference: PubChem BioAssay (NCATS)
Values joined by “and” are separate entries in the source; they are usually repeats but may differ in a detail not shown here. Equal entries are not always repeated. Records with an inconclusive call do not appear. The source holds several records for some structures; these can differ, active in one and inactive in another. Active and inactive are the calls of the source. Unless noted, the call rests on the fitted dose curve; in most records, active means well fitted curve in the direction sought with a large enough effect; inconclusive means small, poorly fitted or top-dose-only effect, or another doubt; inactive means no such curve, though single readings can be large; an effect the other way counts as inactive or inconclusive.

Experiments:
[1] = biological target: Glucocorticoid receptor (Homo sapiens) (UniProt P04150); assay: GR-GFP Redistribution (AID 450;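 active means compounds whose dose series gives a full or clear partial fitted curve of increased nuclear translocation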; further: potency means the concentration at half of the fitted maximal effect); conditions: U2OS GR-GFP nuclear translocation, laser cytometry, 2 h
Chain of Glucocorticoid receptor (Homo sapiens) (P04150 whole entry, looked up, the tested form may be a part): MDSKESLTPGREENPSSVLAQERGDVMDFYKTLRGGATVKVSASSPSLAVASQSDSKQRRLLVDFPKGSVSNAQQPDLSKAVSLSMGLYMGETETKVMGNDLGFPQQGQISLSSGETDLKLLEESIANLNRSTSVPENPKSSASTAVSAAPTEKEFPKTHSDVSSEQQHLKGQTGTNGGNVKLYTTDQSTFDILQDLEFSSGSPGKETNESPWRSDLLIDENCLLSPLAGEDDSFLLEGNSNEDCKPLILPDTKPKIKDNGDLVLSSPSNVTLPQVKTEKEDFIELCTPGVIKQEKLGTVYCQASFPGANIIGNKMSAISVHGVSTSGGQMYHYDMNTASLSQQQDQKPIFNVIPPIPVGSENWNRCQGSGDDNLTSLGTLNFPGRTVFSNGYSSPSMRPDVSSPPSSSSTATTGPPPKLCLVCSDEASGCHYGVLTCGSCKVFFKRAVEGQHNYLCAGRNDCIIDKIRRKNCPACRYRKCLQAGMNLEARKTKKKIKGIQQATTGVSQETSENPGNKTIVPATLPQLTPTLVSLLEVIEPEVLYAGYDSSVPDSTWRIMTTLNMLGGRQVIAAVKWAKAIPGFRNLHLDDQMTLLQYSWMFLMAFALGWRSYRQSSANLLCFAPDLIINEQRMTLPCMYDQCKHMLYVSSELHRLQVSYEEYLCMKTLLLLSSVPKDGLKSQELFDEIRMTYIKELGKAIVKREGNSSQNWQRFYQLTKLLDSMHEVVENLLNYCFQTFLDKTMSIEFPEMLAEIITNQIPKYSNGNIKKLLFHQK

[2] = biological target: Glucocorticoid receptor (Homo sapiens) (UniProt P04150); assay: GR-EFC Redistribution (AID 451; calls by dose curve; further: potency means the concentration at half of the fitted maximal effect); conditions: CHO-K1 GR-EFC translocation, beta-gal luminescence, 2 h
How it was run: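 CHO-K1 cells expressing nuclear EA and GR-ED fragments of b-gal; compounds titrated up to 46 uM final, 2 h at 37 C. GR nuclear translocation read as complemented b-gal luminescence after 1 h RT detection.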

[3] = biological target: Mitogen-activated protein kinase 10 (Mus musculus) (UniProt Q61831); assay: JNK3 AlphaScreen Assay (AID 530; active means well fitted curve in either direction with a large enough effect, not every such curve was filed as active;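 further: kinase came from lysate of stimulated human HepG2 cells; signal reports phosphorylation of biotinylated GST-cJun 1-79 at Ser73 with 10 µM ATP; on the % scale 0 is the no-effect control and ±100 the full control effect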)
How it was run: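 qHTS format: compounds tested as titrations against IL-1beta/TNF-alpha-activated HepG2 lysate JNK3 with biotin-GST-cJun substrate and 10 uM ATP at room temperature. Loss of anti-phospho-cJun AlphaScreen signal indicates inhibition.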

[4] = biological target: Cytochrome P450 2D6 (Homo sapiens) (UniProt P10635); assay: qHTS Assay for Inhibitors and Substrates of Cytochrome P450 2D6 (AID 891); further: potency means the concentration at half of the fitted maximal effect; nearly all actives have a fitted effect of over 60% in size
Chain of Cytochrome P450 2D6 (Homo sapiens) (P10635 whole entry, looked up): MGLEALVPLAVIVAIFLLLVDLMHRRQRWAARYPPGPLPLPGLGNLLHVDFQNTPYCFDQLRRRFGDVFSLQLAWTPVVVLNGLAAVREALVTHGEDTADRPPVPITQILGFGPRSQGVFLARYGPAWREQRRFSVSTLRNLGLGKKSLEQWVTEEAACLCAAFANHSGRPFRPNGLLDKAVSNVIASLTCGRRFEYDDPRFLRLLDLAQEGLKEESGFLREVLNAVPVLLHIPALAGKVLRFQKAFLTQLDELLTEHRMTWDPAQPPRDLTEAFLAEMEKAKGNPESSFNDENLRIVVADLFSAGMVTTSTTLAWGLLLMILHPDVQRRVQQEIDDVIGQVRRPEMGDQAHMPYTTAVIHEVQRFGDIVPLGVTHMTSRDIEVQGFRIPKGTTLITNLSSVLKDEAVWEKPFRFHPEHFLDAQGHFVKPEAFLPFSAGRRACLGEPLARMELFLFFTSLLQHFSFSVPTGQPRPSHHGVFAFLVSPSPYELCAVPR
How it was run: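 Human CYP2D6 (5 nM) with 30 uM Luciferin-ME EGE (at Km) in 100 mM KPO4, compound preincubated 10 min, then NADPH regeneration system for 60 min at room temperature. Luciferin read by luminescence; normalized to 1.43 uM quinidine.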

[5] = qHTS Assay for Lipid Storage Modulators (AID 1519; calls by dose curve); conditions: Drosophila S3 cells, BODIPY lipid droplet/cell ratio, laser cytometry, cells loaded with oleic acid; for activity change, negative = inhibition: at 57.5 µM (top of the series)
How it was run: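 Cells seeded at 5,000 per well were treated with compounds over a concentration series and loaded with oleic acid (400 uM, as added). Lipid droplet fluorescence (488 nm excitation, 500-530 nm channel) was read by laser-scanning cytometry and normalized to 20 uM Triacsin C.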

[6] = biological target: DNA dC->dU-editing enzyme APOBEC-3G (Homo sapiens) (UniProt Q9HC16); assay: qHTS for inhibitors of Vif-A3G interactions: Validation (AID 588379); further: 0% is about no effect
Chain of DNA dC->dU-editing enzyme APOBEC-3G (Homo sapiens) (Q9HC16 whole entry, looked up): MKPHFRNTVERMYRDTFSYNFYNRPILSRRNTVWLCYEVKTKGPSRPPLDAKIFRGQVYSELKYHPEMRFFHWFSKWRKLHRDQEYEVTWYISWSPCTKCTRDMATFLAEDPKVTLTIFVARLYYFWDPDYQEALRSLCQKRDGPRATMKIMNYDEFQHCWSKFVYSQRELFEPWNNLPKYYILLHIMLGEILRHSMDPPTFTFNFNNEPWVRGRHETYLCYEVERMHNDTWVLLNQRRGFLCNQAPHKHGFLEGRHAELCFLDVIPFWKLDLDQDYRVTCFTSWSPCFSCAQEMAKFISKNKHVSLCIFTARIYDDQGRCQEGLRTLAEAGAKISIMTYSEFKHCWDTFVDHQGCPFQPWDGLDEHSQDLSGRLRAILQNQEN
How it was run: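 HeLa cells stably expressing Vif and A3G-eYFP, 700 cells/well, incubated overnight at 37 deg C, then exposed to compound overnight at 37 deg C. Inhibition of Vif-mediated degradation read as increased yellow fluorescence (Ex 488/Em 500-530) by laser-scanning cytometry.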

[7] = tested on: Zika virus NS2B-NS3 protease; assay: Primary screen GU AMC qHTS for Zika virus inhibitors (AID 1347154);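 further: 0% = no-inhibitor control and -100% = no-enzyme control; nearly all actives have a fitted effect of over 70% in size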
How it was run: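 Unlinked Zika NS2B hydrophilic domain–NS3 protease complex at 25 nM in 10 mM Tris-HCl pH 8.0, 0.01% Tween 20, with an AMC peptide substrate. Fluorescence change (340/450 nm) over 15 min at room temperature, normalized to controls, fitted to 4-parameter Hill.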

[8] = AP1 Signaling Pathway (AID 357; active means well fitted curve in either direction with a large enough effect, not every such curve was filed as active;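 further: ME-180 reporter cells stimulated with EGF at its EC50 level; on the % scale 0 is the no-effect control and ±100 the full control effect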)
How it was run: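 Read-out was the 460nm/530nm emission ratio (excitation 405nm) after CCF4 loading for 2.5 hours at room temperature. Cells carried an AP-1-driven beta-lactamase reporter, were stimulated with EC50 EGF plus compound for 5 hours, and AC50 values came from titrations.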

[9] = biological target: Cytochrome P450 1A2 (Homo sapiens) (UniProt P05177); assay: p450-cyp1a2 (AID 410; calls by dose curve; further: potency means the concentration at half of the fitted maximal effect;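 on activity change, negative = inhibition: -100% = full effect of reference inhibitor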)
Chain of Cytochrome P450 1A2 (Homo sapiens) (P05177 whole entry, looked up): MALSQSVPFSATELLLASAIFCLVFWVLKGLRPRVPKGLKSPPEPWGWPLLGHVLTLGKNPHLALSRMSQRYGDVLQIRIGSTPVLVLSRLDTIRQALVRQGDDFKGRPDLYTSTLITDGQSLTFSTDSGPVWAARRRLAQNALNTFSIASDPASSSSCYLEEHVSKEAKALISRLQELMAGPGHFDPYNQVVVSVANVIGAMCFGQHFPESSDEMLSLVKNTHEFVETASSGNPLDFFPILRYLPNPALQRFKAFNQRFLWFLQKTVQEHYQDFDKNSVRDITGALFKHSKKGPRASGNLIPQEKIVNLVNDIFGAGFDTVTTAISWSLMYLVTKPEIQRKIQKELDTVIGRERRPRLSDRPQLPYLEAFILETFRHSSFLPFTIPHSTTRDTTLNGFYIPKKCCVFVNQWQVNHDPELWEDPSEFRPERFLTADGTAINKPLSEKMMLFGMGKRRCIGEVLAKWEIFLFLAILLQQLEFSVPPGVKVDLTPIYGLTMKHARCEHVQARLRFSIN
How it was run: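 Inhibition was calculated relative to 57 uM furafylline (full inhibition). The reaction used human CYP1A2 at 20nM with Luciferin-ME at its Km, 100uM, driven by an NADPH-regenerating system for 60 min at room temperature.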

[10] = biological target: 3',5'-cyclic-AMP phosphodiesterase 4B (Homo sapiens) (UniProt Q07343); assay: qHTS Assay for Inhibitors of PDE-IV (AID 607; active means well fitted activation curve with a large enough effect in the main read-out, with a control signal flat, not every such curve was filed as active; further: % of control where 0% means no effect)
Chain of 3',5'-cyclic-AMP phosphodiesterase 4B (Homo sapiens) (Q07343 whole entry, looked up): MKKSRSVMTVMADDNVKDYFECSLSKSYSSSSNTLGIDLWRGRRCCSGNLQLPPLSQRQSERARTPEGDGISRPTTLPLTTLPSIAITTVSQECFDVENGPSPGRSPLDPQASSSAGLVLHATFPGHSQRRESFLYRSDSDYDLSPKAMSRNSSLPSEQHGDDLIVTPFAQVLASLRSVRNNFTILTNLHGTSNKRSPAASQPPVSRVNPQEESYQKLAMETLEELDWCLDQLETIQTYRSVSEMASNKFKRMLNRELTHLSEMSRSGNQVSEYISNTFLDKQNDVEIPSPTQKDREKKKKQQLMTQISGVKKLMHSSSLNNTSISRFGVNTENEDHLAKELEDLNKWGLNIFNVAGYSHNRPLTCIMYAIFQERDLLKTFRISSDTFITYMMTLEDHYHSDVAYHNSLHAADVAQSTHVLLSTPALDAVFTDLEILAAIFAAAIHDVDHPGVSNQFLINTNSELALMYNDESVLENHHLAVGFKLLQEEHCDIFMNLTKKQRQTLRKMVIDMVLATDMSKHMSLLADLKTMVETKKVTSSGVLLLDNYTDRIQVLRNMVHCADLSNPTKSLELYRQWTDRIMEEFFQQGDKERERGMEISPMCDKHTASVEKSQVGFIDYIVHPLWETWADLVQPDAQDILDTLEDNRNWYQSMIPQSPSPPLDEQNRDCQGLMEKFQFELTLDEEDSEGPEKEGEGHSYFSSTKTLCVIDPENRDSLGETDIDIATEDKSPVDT
How it was run: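 Cell-based read-out of cAMP via a modified cyclic nucleotide-gated channel and membrane potential dye (535/590 nm) in HEK293 cells expressing PDE4 endogenously. Compounds tested up to 22.9 uM final; 100 uM RO 20-1724 reference.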

[11] = Primary qHTS for small molecule stabilizers of the endoplasmic reticulum resident proteome: Secreted ER Calcium Modulated Protein (SERCaMP) assay (AID 1508630); further: on the % scale 0 is the no-effect control and ±100 the full control effect
How it was run: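 GLuc-SERCaMP-expressing SH-SY5Y cells, pretreated 16 h with compound, are challenged with thapsigargin to empty ER calcium stores; after 4 h, coelenterazine is added directly to the medium and luminescence is imaged.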

[12] = biological target: Ubiquitin carboxyl-terminal hydrolase 1 (Homo sapiens) (UniProt O94782); assay: Inhibitors of USP1/UAF1: Pilot qHTS (AID 504865);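 further: rhodamine fluorescence freed from ubiquitin-rhodamine substrate followed over time; top concentration of the series differs between compounds; on the % scale 0 is the no-effect control and ±100 the full control effect; nearly all actives have a fitted effect of over 35% in size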
Chain of Ubiquitin carboxyl-terminal hydrolase 1 (Homo sapiens) (O94782 whole entry, looked up): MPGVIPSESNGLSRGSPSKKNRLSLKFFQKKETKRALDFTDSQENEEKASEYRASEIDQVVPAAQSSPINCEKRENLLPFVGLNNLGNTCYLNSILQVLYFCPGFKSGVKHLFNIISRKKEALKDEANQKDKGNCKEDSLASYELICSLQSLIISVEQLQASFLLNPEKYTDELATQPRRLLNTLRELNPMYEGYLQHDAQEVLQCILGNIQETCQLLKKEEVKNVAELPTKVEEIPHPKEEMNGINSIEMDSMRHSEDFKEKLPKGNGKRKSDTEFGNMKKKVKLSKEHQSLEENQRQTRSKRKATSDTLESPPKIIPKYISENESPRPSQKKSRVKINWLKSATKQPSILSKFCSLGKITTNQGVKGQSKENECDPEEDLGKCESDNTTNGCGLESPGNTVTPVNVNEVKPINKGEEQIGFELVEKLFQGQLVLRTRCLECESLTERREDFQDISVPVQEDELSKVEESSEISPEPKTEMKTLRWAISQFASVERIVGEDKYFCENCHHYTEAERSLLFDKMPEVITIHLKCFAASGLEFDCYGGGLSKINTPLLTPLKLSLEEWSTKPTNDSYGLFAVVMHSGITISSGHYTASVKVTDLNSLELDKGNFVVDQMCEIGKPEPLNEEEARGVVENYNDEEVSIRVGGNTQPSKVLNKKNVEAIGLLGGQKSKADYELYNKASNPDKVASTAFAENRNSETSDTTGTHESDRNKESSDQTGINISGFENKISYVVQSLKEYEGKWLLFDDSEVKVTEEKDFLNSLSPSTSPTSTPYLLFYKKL
How it was run: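 1nM USP1/UAF1 + cpd, 15 min RT; start w/ Ub-Rho 150nM final; kinetic FL 480/540 nm, 6 reads q60 s. Buffer 50mM HEPES pH 7.8, 0.5mM EDTA, 1mM TCEP, 0.01% Tween-20, 0.1 mg/ml BSA.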

[13] = biological target: Cytochrome P450 3A4 (Homo sapiens) (UniProt P08684); assay: qHTS Assay for Activators of Cytochrome P450 3A4 (AID 885); further: nearly all actives have a fitted effect of over 65% in size; further: potency means the concentration at half of the fitted maximal effect
Chain of Cytochrome P450 3A4 (Homo sapiens) (P08684 whole entry, looked up): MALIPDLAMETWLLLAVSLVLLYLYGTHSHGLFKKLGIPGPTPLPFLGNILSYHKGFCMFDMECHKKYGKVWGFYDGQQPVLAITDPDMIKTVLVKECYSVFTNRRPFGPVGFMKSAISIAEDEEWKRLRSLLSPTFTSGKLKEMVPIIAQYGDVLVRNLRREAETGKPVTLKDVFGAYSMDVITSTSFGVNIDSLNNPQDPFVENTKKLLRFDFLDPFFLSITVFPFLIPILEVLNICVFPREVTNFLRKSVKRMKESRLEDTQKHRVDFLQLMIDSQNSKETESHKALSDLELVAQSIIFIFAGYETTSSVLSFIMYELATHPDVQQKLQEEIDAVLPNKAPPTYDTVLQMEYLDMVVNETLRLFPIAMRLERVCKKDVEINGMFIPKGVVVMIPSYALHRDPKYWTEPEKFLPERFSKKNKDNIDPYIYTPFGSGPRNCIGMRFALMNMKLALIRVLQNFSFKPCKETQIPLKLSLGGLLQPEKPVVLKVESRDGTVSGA
How it was run: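 Signal was normalized against complete inhibition by 57 uM ketoconazole. The reaction used 20nM CYP3A4 with 25uM Luciferin-PPXE, 10-min compound preincubation and a 60-min NADPH-supported step at RT.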

[14] = OV-KATE Cancer Cell Toxicity qHTS against the NCATS CANVASS Library (AID 1347345); further: on the % scale 0 is the no-effect control and ±100 the full control effect
How it was run: (§1)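 Following a 4 h pre-incubation of 1000 seeded cells, compounds were pinned in an 11-pnt dilution series and left for 72 h; viability then came from CellTiter-Glo.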

[15] = HPAF-II Cancer Cell Toxicity qHTS against the NCATS CANVASS Library (AID 1347346); further: on the % scale 0 is the no-effect control and ±100 the full control effect; nearly all actives have a fitted effect of over 55% in size
How it was run: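 Cytotoxicity in HPAF-II pancreatic cancer cells: 72 h treatment across 11 concentrations, ATP-based CellTiter-Glo luminescence endpoint.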

[16] = Panc-1005 Cancer Cell Toxicity qHTS against the NCATS CANVASS Library (AID 1347349); further: on the % scale 0 is the no-effect control and ±100 the full control effect; nearly all actives have a fitted effect of over 60% in size
How it was run: as §1

[17] = COV-362 Cancer Cell Toxicity qHTS against the NCATS CANVASS Library (AID 1347352); further: on the % scale 0 is the no-effect control and ±100 the full control effect
How it was run: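 qHTS cytotoxicity: compounds tested in 11 concentrations on 1000 seeded cells per well over 72 h; bortezomib served as control; signal from CellTiter-Glo luminescence.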

[18] = HPAF-II 24hr Apoptosis Induction qHTS against the NCATS CANVASS Library (AID 1347356); further: 0% is about no effect
How it was run: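 Apoptosis induction in HPAF-II pancreatic cancer cells is measured as caspase-3/7 luminescence after a 24-hour exposure to compounds.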

[19] = HPAF-II 12hr Apoptosis Induction qHTS against the NCATS CANVASS Library (AID 1347358); further: 0% is about no effect
How it was run: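 Apoptosis in HPAF-II pancreatic cancer cells is scored as caspase 3/7 luminescence following a 12-hour exposure to an 11-point compound series.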

[20] = HEK293 24hr Apoptosis Induction qHTS against the NCATS CANVASS Library (AID 1347359); further: 0% is about no effect
How it was run: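 HEK293 cells, 500 per well, exposed to an 11-point compound series for 24 hours at 37 degrees C. Caspase 3/7 activity read by Caspase-Glo luminescence (DEVD substrate) after 15 min at room temperature.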

[21] = measured here: cell count channel max response
[22] = measured here: lipid channel max response

NC[C@H](CC(=O)O)c1ccc(Cl)cc1
19.1%: max response [5, 22]
12.8%: max response [5, 21]
inactive: Potency [1] > 46 µM | Potency [2] > 46 µM | outcome [3] | activity change, negative = inhibition [5] 2.02% | Potency [6] | Potency [7]
active: Potency [4] 794 nM

CC(C)(O)[C@H]1O[C@@H]2CC[C@]3(C)[C@@]4(C)c5[nH]c6ccccc6c5C[C@@H]4CC[C@]3(O)C2=CC1=O
inactive: Potency [2] > 46 µM | Potency [6] | Potency [7]
active: Potency [1] 6.76e-05 µM

O=C1C2CCN(CC2)C1(CO)CO
inactive: activity change, negative = inhibition [8] 3.23% [at 7.69 µM] | Potency [9] | Potency [2] > 46 µM and > 9.22 µM | outcome [3] | Potency [10] | Potency [6] | Potency [11]

CNCC/C=C\c1cccnc1
-7.59%: max response [5, 21]
inactive: Potency [9] | Potency [1] > 46 µM | Potency [2] > 46 µM | outcome [3] | activity change, negative = inhibition [5] 4.36% | Potency [12] | Potency [6] | Potency [11]
-3.17%: max response [5, 22]

CCN(CC)CCO[C@H]1CC[C@@]2(C)C(=CC[C@@H]3[C@H]2CC[C@]2(C)C(=O)CC[C@H]32)C1
inactive: Potency [9] | outcome [3] | Potency [10] | Potency [12] | Potency [6]
active: Potency [13] 15.8 µM | Potency [4] 79.4 nM

c1ccc2c3c([nH]c2c1)CNCC3
inactive: outcome [8] | Potency [1] > 20.6 µM | Potency [14] | Potency [15] | Potency [16] | Potency [17] | outcome [18] | outcome [19] | Potency [20]

CCCCC[C@@H](/C=C/C=C\C/C=C\C/C=C\CCCC(=O)O)OO
inactive: activity change, negative = inhibition [11] -17.3% [at 0.478 µM]

NCC(CS(=O)(=O)O)c1ccc(Cl)cc1 (stereo not drawn)
inactive: Potency [11]

CCCCC/C=C\C/C=C\C/C=C\C=C\[C@H](CCCC(=O)O)OO
inactive: activity change, negative = inhibition [11] -17.5% [at 0.478 µM]

c1cncc(C2CCCCN2)c1 (stereo not drawn)
15%: max response [5, 21]
inactive: activity change, negative = inhibition [5] 4.14% | Potency [12] | Potency [11]
20.8%: max response [5, 22]

CCN1C[C@]2(C)CC[C@H](O)[C@]34C1C(C[C@H]23)[C@@]12CC[C@H](CC14)[C@](O)(COC(=O)c1ccc(OC)c(OC)c1)[C@H]2O (stereo partly drawn)
inactive: Potency [14] | Potency [15] | Potency [16] | Potency [17] | outcome [18] | outcome [19] | Potency [20]

CNCCc1c[nH]c2ccccc12
inactive: outcome [8] | Potency [1] > 20.6 µM | Potency [14] | Potency [15] | Potency [16] | Potency [17] | outcome [18] | outcome [19] | Potency [20]

CN(C(=O)Cc1ccc(Cl)c(Cl)c1)C(CN1CCCC1)c1cccc(N=C=S)c1 (stereo not drawn)
inactive: Potency [11]

CCCC[C@@H]1CC[C@H]2CCCC(CCC)N12 (stereo partly drawn)
inactive: Potency [14] | Potency [15] | Potency [16] | Potency [17] | outcome [18] | outcome [19] | Potency [20]

O=NN1CCCC1c1cccnc1 (stereo not drawn)
inactive: Potency [11]

COc1cc(OC2CCN(C(C)=O)CC2)ccc1C(=O)N1CCC(N2C(=O)OCc3ccccc32)CC1
inactive: Potency [11]

CO[C@@H](/C=C/CC/C=C/C(=O)O)[C@@H](O)[C@H](C)[C@@H](O)/C(C)=C/[C@H](C)C(=O)CCCC1CC(=O)NC(=O)C1
inactive: Potency [14] | Potency [15] | Potency [16] | Potency [17] | outcome [18] | outcome [19] | Potency [20]

CC(C)C[C@H](NC(=O)[C@H](Cc1ccccc1)NC(=O)CNC(=O)[C@@H](NC(=O)[C@@H](N)Cc1ccc(O)cc1)[C@H](C)O)C(=O)N[C@H](C(=O)O)[C@H](C)O
inactive: activity change, negative = inhibition [11] -27.9% [at 3.88 µM]

CC(C)[C@@]1(NC(=O)[C@@H]2C[C@H]3c4cccc5[nH]cc(c45)C[C@@H]3N(C)C2)O[C@@]2(O)[C@H]3CCCN3C(=O)[C@H](Cc3ccccc3)N2C1=O
inactive: Potency [9] | Potency [1] > 46 µM | Potency [2] > 46 µM | outcome [3] | Potency [10] | Potency [12] | Potency [6]

CC1OC(=O)[C@@H](C(C)C)NC(=O)C(C(C)C)OC(=O)[C@H](C(C)C)NC(=O)C(C)OC(=O)[C@@H](C(C)C)NC(=O)C(C(C)C)OC(=O)[C@H](C(C)C)NC(=O)C(C)OC(=O)[C@@H](C(C)C)NC(=O)C(C(C)C)OC(=O)[C@H](C(C)C)NC1=O (stereo partly drawn)
inactive: Potency [11]

CCCCC/C=C\C=C\[C@H](CCCCCCCC(=O)O)OO
inactive: activity change, negative = inhibition [11] -24.7% [at 0.478 µM]

CC(Cc1cccc(C(F)(F)F)c1)NCCCc1ccccc1 (stereo not drawn)
inactive: Potency [11]

Fc1ccc(C(OCCN2CCN(C/C=C\c3ccccc3)CC2)c2ccc(F)cc2)cc1
inactive: Potency [1] > 46 µM | Potency [2] > 46 µM | outcome [3] | Potency [13] | Potency [12] | Potency [6]
active: Potency [9] 31.6 µM | Potency [4] 7940 nM

COC(=O)N1CCN(C(=O)Cc2ccc(Cl)c(Cl)c2)[C@H](CN2CCCC2)C1
inactive: outcome [8] | Potency [9] | Potency [2] > 46 µM | Potency [13] | Potency [6] | Potency [11]
> 46 µM (inactive) and 1.28 µM (active): Potency [1]
